Compound activity as filed in PubChem BioAssay.
A selection: hits, their analogues and other compounds. The true share with any hit is near 11%.
Tau FP inhib: tau fibrillization inhibition (FP); AID 1468; Potency, µM (top dose mostly 57.7 µM), for inactives: top-dose activity, negative = inhibition, hits mostly inhibitors; P10636; K18 P301L tau heparin fibrillization, Alexa594 FP, 6 h; 0.39% of 280,000 active; further: potency means the concentration at half of the fitted maximal effect; nearly all actives have a fitted effect of over 55% in size
Target sequence (P10636 561-689 P618L limits assumed): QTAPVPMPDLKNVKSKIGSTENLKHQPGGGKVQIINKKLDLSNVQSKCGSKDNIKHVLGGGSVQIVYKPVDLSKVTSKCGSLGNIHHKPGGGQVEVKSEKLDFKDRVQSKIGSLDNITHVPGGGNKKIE
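Steps: dispense K18 P301L tau (15 uM plus 0.24 uM Alexa 594 tracer, final) in pH 7 sodium acetate; add compound; add heparin (20 uM final); incubate 6 hr, 37 C; add ThT (30 uM final); after 1 hr ambient, read FP.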
Tau ThT inhib: blocks human tau fibril formation measured by thioflavin T. P10636. recombinant tau K18 P301L, heparin-induced fibrillization, ThT fluorescence. Potency, µM (titrated, usually from 57.4 µM), for the others: at the highest dose activity, negative = inhibition, hits mostly inhibitors. 2.1% of 270,000 active. AID 1460; further: potency means the concentration at half of the fitted maximal effect; nearly all actives have a fitted effect of over 55% in size
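Recombinant human tau K18 fragment […] carrying P301L, 15 uM unlabeled plus 0.24 uM Alexa 594-labeled, was fibrillized with 20 uM heparin in 100 mM sodium acetate pH 7 for 6 hr at 37 C; 30 uM ThT fluorescence read after 1 hr.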
Tau fluor counter: counter-screen for tau fibril formation inhibitors. Potency, µM (titrated, usually from 57.7 µM), for the others: at the highest dose activity change, negative = decrease. tau K18 P301L (four-repeat tau fragment) Alexa594 fluorescence, heparin fibrillization. AID 1463. 0.93% of 280,000 active; further: potency means the concentration at half of the fitted maximal effect; nearly all actives have a fitted effect of over 55% in size
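Human K18 P301L tau (15 uM unlabeled plus 0.24 uM Alexa 594-labeled, final) in 100 mM sodium acetate pH 7 was mixed with compound and 20 uM heparin and incubated 6 hr at 37 C.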
G9a block: blocks human histone lysine methyltransferase G9a | G9a H3K9 monomethylation, AlphaScreen, 2 h | Potency, µM (titrated, usually from 102 µM), for the others: at the top dose activity, negative = inhibition, actives largely listed as inhibitors | 8.8% of 350,000 active | AID 504332; further: potency means the concentration at half of the fitted maximal effect; nearly all actives have a fitted effect of over 75% in size
Target sequence (Q96KQ7 913-1193 limits assumed): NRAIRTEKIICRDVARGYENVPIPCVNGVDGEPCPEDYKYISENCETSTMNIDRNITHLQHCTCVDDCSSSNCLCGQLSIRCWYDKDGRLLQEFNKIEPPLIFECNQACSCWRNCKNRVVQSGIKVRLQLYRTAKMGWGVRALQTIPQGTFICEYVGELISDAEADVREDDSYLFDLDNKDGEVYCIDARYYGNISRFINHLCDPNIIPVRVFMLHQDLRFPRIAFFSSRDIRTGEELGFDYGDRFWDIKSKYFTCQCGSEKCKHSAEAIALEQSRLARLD
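Methyltransferase reactions run at room temperature for 2 h (20 nM enzyme, 500 nM biotin-H3K9 peptide, 20 uM SAM) after a 15 min compound preincubation; product detected by AlphaScreen beads and anti-H3K9me1 antibody.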
Coupling enz: inhibits coupling enzyme system, counter-screen for aldolase hits | coupling enzyme system counterscreen, AmpLite Red fluorescence | activity change, negative = inhibition, % at 58.2 µM, hits read low | 0.67% of 290,000 active | AID 2472; in the data active means activity change below about -30%
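Counterscreen lacking aldolase: glyceraldehyde-3-phosphate coupling-enzyme reagent preincubated 10 min at RT with compound (at 57.5 uM final), then substrate/coupling system with AmpLite Red added; fluorescence read at 525/598 nm after 20 min RT.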
Sfp PPTase inh: inhibitors of Bacillus subtilis Sfp phosphopantetheinyl transferase; Potency, µM, without a hit: largest response in the series, negative = inhibition, most hits filed as inhibitors; Q9F4F7; 3.5% of 310,000 active; Biochemical Sfp PPTase activity, qHTS;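 further: the enzyme is Sfp with the accession as filed and its product quenches rhodamine fluorescence; potency means the concentration at half of the fitted maximal effect; 0% = enzyme reaction without inhibitor and -100% = no enzyme wells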
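After 15 min at room temperature with compound, 15 nM Sfp received 5 uM rhodamine-CoA plus 12.5 uM BHQ-2-ybbR (50 mM Hepes pH 7.6, 10 mM MgCl2). Rate came from the fluorescence difference over 30 min, ex 525/em 598 nm.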
* marks the source's active call; other numbers are inactive results; ? = inconclusive; . = not tested or not shown; ! = not confirmed by another sample; [ ] = dose if it differs, or a comment. Unless noted, the call rests on the fitted dose curve; in most records, active means well fitted curve in the direction sought with a large enough effect; inconclusive means small, poorly fitted or top-dose-only effect, or another doubt; inactive means no such curve, though single readings can be large; an effect the other way counts as inactive or inconclusive. Unless noted, on the % scale 0 is the no-effect control and ±100 the full control effect.

SMILES	Tau FP inhib	Tau ThT inhib	Tau fluor counter	G9a block	Coupling enz	Sfp PPTase inh
C=Cc1ccc(CSc2nnc(C)n3c2cc2occc23)cc1	-8%	?	-25%	10µM*	.	.
Cc1nnc(SCc2ccccc2Cl)c2cc3occc3n12	-16%	?	?	13µM*	.	.
Cc1cc(/C=C(/C#N)c2nc3ccccc3[nH]2)c(C)n1-c1ccccc1C(=O)O	-1%	5%	-3%	32µM*	-8	18%
COc1ccccc1CNc1nc2nc(C)c(Cl)c(C)n2n1	-7%	-4%	-7%	-21%[59 µM]	.	.
COc1ccccc1C1C(C(=O)Nc2ccccc2)=C(C)Nc2nc(-c3ccccc3)nn21 (stereo unspecified)	10%	2%	?	-17%[59 µM]	.	.
Cc1cccc(OCC(=O)NCC(=O)N=Nc2c(O)[nH]c3ccc([N+](=O)[O-])cc23)c1	.	.	.	?	-1	-16%
Cc1cccc(OCC(=O)Nc2ccc3c(c2)nc2n3CCOC2)c1	.	.	.	29%	0	6%
CN1CCN(C(=S)Nc2ccc([N+](=O)[O-])cc2)CC1	8%	-9%	-10%	-11%[0.0925 µM]	-2	89µM*
Cc1cccc(NC(=O)c2ccc(F)c(S(=O)(=O)NCc3ccco3)c2)c1	.	.	.	50µM*	.	-6%
O=C(O)/C=C/C(=O)NNC(=O)c1ccc(Br)cc1	-2%	?	-8%	25µM*	4	-11%
Brc1cccc(CN2CCCCCCC2)c1	-7%	-16%	-8%	11µM*	1	-2%
COc1ccccc1NS(=O)(=O)c1ccc(O)c(NC(=S)NCC2CCCO2)c1 (stereo unspecified)	1%	-10%	-13%	.	3	25µM*
CN(C)S(=O)(=O)c1ccc(/C(O)=C2/C(=O)C(=O)N(Cc3cccnc3)C2c2ccncc2)cc1 (stereo unspecified)	?	-14%	-6%	16µM*	7	-19%
CCOc1ccc(NS(=O)(=O)c2ccc3[nH]cc(C(=O)NCc4ccccc4)c(=O)c3c2)cc1	3.5µM*	-3%	?	-8%[59 µM]	.	.
COC(=O)CCC(=O)Nc1ccc(NC(=O)CCC(=O)OC)cc1	0%	4%	9%	?	1	-4%
CCCCN1CN(S(=O)(=O)c2cccs2)c2nc3ccccc3nc21	0%	-4%	-13%	?	-5	?
Cc1oc2ncn(CC(C)C)c(=O)c2c1C(=O)Nc1cc(F)ccc1F	?	1%	-18%	-3%[59 µM]	.	.
O=C(NCCCN1CCCCCC1)c1cc2c(=O)oc3ccccc3c2s1	.	.	.	79µM*	0	-21%
N#Cc1c2c(c(Nc3ccc(O)cc3)n3c1nc1ccccc13)CCC2	1%	?	-28%	1.3µM*	2	5%
COc1cc(OC)cc(C(=O)Nc2cccc(N3CCCC3)c2)c1	9%	?	?	3.5µM*	-4	-6%
COc1cc2nc(N(C)CCCNC(=O)C3CCCO3)nc(N)c2cc1OC (stereo unspecified)	-3%	-3%	-3%	11µM*!	1	4%
O=C1c2ccccc2C(=O)N1CCN1CCc2ccccc21	7%	-15%	-25%	?	-2	9%
Cc1nc(N2CCOCC2)c2c(C(=O)N3CCN(c4cccc(C)c4C)CC3)c(C)oc2n1	2%	-15%	-13%	-26%[59 µM]	.	.
CCOc1ccccc1/C=N/NC(=O)c1c(C)nc2ccc(Br)cn12	.	.	.	20%	-45*	11%
O=C(OCn1ncc(Br)c(Br)c1=O)c1ccc(F)cc1	?	?	-6%	-25%[12.7 µM]	-1	50µM*
SMILES	Tau FP inhib	Tau ThT inhib	Tau fluor counter	G9a block	Coupling enz	Sfp PPTase inh
Cc1ccc(-n2ncc3c2CCCC3NC(=O)CCCN2CCCCC2=O)cc1C (stereo unspecified)	.	.	.	6%	.	9%
COc1ccc(C2C=C(c3ccc(Cl)cc3)Nc3nc(-c4ccc(Cl)cc4)nn32)cc1 (stereo unspecified)	-4%	-17%	-12%	?	.	.
CCOC(=O)c1c(NC(=O)COC(=O)CCOc2ccc(C)cc2)sc(C(=O)N(C)C)c1C	.	.	.	26%[2.33 µM]	.	.
Brc1cccc(CN2CCN(c3ncccn3)CC2)c1	.	.	.	10µM*	1	-8%
CC(C)c1ccc(NC(=O)Cn2cc(S(=O)(=O)N3CCN(c4ccccc4F)CC3)c3ccccc3c2=O)cc1	?	-2%	-14%	-9%[59 µM]	.	.
OC(CNCC1CCCO1)Cn1c2ccccc2c2ccccc21 (stereo unspecified)	-5%	-3%	-4%	?	-1	9%
COc1ccc(Cl)cc1S(=O)(=O)n1cnc2ccccc21	6%	-2%	-5%	?	3	7%
COc1ccc(-c2[nH]c(-c3ccc(F)cc3)nc2SCC(=O)NC2CCCC2)cc1	5%	8%	-3%	-38%	-4	-10%
COc1ccccc1C(=O)Nc1cc(-c2cccc(Br)c2)nn1-c1ccccc1	-15%	4%	-17%	10%[59 µM]	.	.
CCOc1ccc(NCc2cccn2-c2nnc(N3CCC(C(=O)NCCCN4C(C)CCCC4C)CC3)s2)cc1 (stereo unspecified)	.	.	.	40µM*	.	-11%
CCCCCCCCCCCC(=O)c1c(O)cccc1O	?	?	13µM*[quencher]	4%	-1	15%
CCOC(=O)c1sc(-c2ccc(C)cc2)c(C#N)c1C	-12%	-6%	1%	40µM*	2	?
O=C(Nc1ccc(N2CCCCC2)c(Cl)c1)c1ccc2c(c1)OCCO2	12%	?	14µM*[quencher]	?	-12	17%
O=S(=O)(c1ccccc1)c1nc(-c2cccs2)oc1NCC1CCCO1 (stereo unspecified)	1%	-11%	-8%	32µM*	3	56µM*
C=CCN(c1ccccc1OC)S(=O)(=O)c1cccc(C(=O)OCC(=O)c2c[nH]c3ccccc23)c1	16µM*	5%	?	-13%[59 µM]	-6	4%
S=c1[nH]nc(-c2ccc(Cl)cc2)n1CCCN1CCOCC1	-4%	0%	-4%	40µM*	-2	13%
Cn1c(=O)c2c(nc(N3CCOCC3)n2Cc2c(F)cccc2Cl)n(C)c1=O	8%	8%	1%	10%	4	6%
COc1ccccc1CN1CCC(CNC(=O)c2cnn(-c3ccc(Cl)cc3)c2C2CCN(C(=O)OC(C)(C)C)CC2)CC1	-1%	-15%	-8%	-27%[59 µM]	.	.
COCCCNC(=O)CSc1nc2c(sc3ccccc32)c(=O)n1CCCC(=O)NCCOC	-3%	-2%	-10%	-6%[59 µM]	.	.
